Screen size: about 96,000 compounds; about 100 (0.1%) were called active. The entries come from a sample that favours actives as a whole. Potency and affinity values are given separately. A number with no mark means an inactive call.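 How the source made its calls: active means displacement above 50% at 20 µM plus a fluorescence interference ratio under 1.5; inactive means the rest.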

For the experiment, the target named is Bcl-2-like protein 10 (Homo sapiens) (UniProt Q9HD36). Put plainly: Bcl-B/TR3 peptide binding disruption – biochemical, fluorescence polarization, FITC-TR3 peptide, selectivity assay for Bfl-1 inhibitor project, primary screen (AID 748).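 Further: plate controls were wells without compound for no effect and wells lacking Bcl-B protein for full effect.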 The conditions noted are these: FP displacement of FITC-TR3 peptide from Bcl-B; at 20 µM; active compounds read high. (Polarisation of emitted light reports the rotation of a fluorescent probe.)
As to `COc1ccc(Cl)cc1C(=O)Nn1c(C)nc2ccccc2c1=O`, the displacement is -6.8%.

Turning to `CC(C)(C)c1nnc2sc(SCCN3C(=O)c4ccccc4C3=O)nn2c1=O`, the displacement is 2.7%.

As to `CC1=Nc2cccc3cccc(c23)N1`, the displacement is 2.9%.

In the case of `COC(=O)CSc1nc2sc3c(c2c(=O)n1C1CCCCC1)CCN(C)C3`, the displacement was -62.9%.

For `COc1ccccc1NC(=O)Cc1noc(CSc2cccc[n+]2[O-])n1`, the displacement was -8.6%.

With `CC1(C)Cc2c(sc3c2c(=N)n(Cc2ccco2)c(=O)n3CC(=O)Nc2cccc(Cl)c2)CO1`, the displacement was -38.7%.

With `Cc1cccc(OCCCC(=O)O)c1`, the displacement is -8.7%.

Regarding `COC(=O)c1cn(NC(=O)c2cccc(OC)c2)c(=O)c2ccccc12`, the displacement is 10.2%.

On to `COc1ccc(CC(=O)OCC(=O)Nc2ncc(Cl)cc2Cl)cc1OC`, for which the displacement was 3%.

For the molecule `O=C(OCC(=O)N1CCN(C(=O)c2ccco2)CC1)c1cc(-c2ccccc2)nc2ccccc12`, the displacement was -78.6%.

Consider `COC(=O)c1cc(C(=O)OC)n(Cc2ccc(F)cc2)n1`, for which the displacement was -10.3%.

Take `O=C1CCCN1c1ccc(Br)cc1`: the displacement was -0.3%.

On to `COc1ccc(C(=O)c2coc3ccc(O)c(CN4CCCCC4)c23)cc1`, for which the displacement is -2.5%.

For the molecule `CCc1nnc(SCC(=O)Nc2ccccc2)nc1CC`, the displacement was -1.5%.

As for `O=C(O)CCCNc1cc(N2CCC3(CC2)OCCO3)c2noc3c2c1C(=O)c1ccccc1-3`, the displacement was 33.8%.

For the molecule `CC(C)Nc1nnc(SCC(=O)Nc2ccc(F)cc2)s1`, the displacement was 1.5%.

In the case of `C/C(N)=C(/C#N)C(=O)CSc1nc2ccc(C)cc2[nH]1`, the displacement is 8.9%.

Regarding `CCN(CC)CCC(=O)NC(C)(C)Cc1ccc(O)cc1`, the displacement was -7.8%.

For the molecule `O=C(Nc1nc(-c2ccccn2)cs1)C1CC1`, the displacement is -5.8%.

For the molecule `CCS(=O)(=O)N1CCN(c2cccc(C)c2C)CC1`, the displacement was 4.1%.

As for `COCC(C)n1c(C)cc(C(=O)COC(=O)c2nc3nc(C)cc(C)n3n2)c1C` (configuration not stated), the displacement was 9.9%.

Regarding `Nc1cc(N)nc(SCC(=O)c2ccccc2)n1`, the displacement is -7.4%.

Turning to `O=C(O)c1cc2c([nH]c1=O)CCCC2`, the displacement was -1%.

Consider `Cc1c(N(C(=O)c2cc(=O)[nH]c3ccccc23)C(C)C)c(=O)n(-c2ccccc2)n1C`, for which the displacement was -10%.

Regarding `Cc1ccc(-c2csc(N3N=C(c4ccccc4)/C(=C\c4ccc(N(C)C)cc4)C3=O)n2)cc1`, the displacement was -1.8%.

Consider `c1ccc2cc(CN3CCOCC3)ccc2c1`, for which the displacement was -1.4%.

Turning to `Cn1c(SCC(=O)Nc2ccc3nc(SCC(=O)N4CCCC4)sc3c2)nnc1-c1ccccc1`, the displacement was 38.1%.

Take `CCn1c(SCC(=O)c2ccc(O)c(O)c2)nnc1-c1ccccc1`: the displacement was 15.8%.

On to `C=CCn1c(C)cc(C(=O)CSc2nnc(NC(C)C)s2)c1C`, for which the displacement was -5.7%.

On to `O=C(O)Cn1nc2ccccc2n1`, for which the displacement is 3.4%.

With `Cc1ccc(C(=O)NC2CCCc3ccccc32)o1` (configuration not stated), the displacement is 1.5%.

In the case of `CCOC(=O)c1cnc2cc3c(cn2c1=O)CCCC3`, the displacement is 0%.

`C=CCn1c(SCC(=O)Nc2ncc(Cc3cc(Cl)ccc3Cl)s2)nnc1-c1ccncc1`: the displacement is -3.4%.

With `COc1ccc(Cn2c(C)ccc2C)cc1`, the displacement is -31.6%.

Turning to `CC(=O)c1ccc(N2CCN(c3ncc(C(F)(F)F)cc3Cl)CC2)cc1`, the displacement was -8.1%.

As for `CCOC(=O)C1CCN(C(C(=O)Nc2ccc3c(c2)OCCO3)c2ccccc2)CC1` (configuration not stated), the displacement was -3.4%.

As to `CCCn1c(=O)c2ccccc2n2c(SCC(=O)c3ccc(F)cc3)nnc12`, the displacement was -0.8%.

With `CCOc1cc(C(=O)OCC(=O)NCc2ccco2)cc(OCC)c1OCC`, the displacement was 33.3%.

Turning to `C/C(N)=C(/C#N)C(=O)CSc1nnc(Nc2cccc(C)c2C)s1`, the displacement is -1.5%.

Take `CC1Cc2nc(SCC(=O)NC3CCCCC3)n(C)c(=O)c2S1` (configuration not stated): the displacement is -2.6%.

Take `CN1CCN(c2ccc(NC(=O)Cc3ccccc3)cc2)CC1`: the displacement is -5.5%.

As for `CSc1nc(C)cc(NC(N)=O)n1`, the displacement is -7.4%.

As to `c1coc(CNc2c3c(nc4ccccc24)CCC3)c1`, the displacement is 26.6%.

Regarding `CCOc1ccccc1N(CC(=O)NC(C)(C)C)C(=O)Cn1nnc(-c2ccc(C)o2)n1`, the displacement was -3.4%.

As for `Cc1cc(NC(=O)COC(=O)C2CCN(S(=O)(=O)c3ccc(Cl)cc3)CC2)no1`, the displacement was 7.5%.

Consider `c1ccc(-c2cn3c(n2)CCc2ccc4cccnc4c2-3)cc1`, for which the displacement was -7.4%.

In the case of `CCS(=O)(=O)N1Cc2ccccc2CC1C(=O)N1CCN(c2ccccc2)CC1` (configuration not stated), the displacement was 27%.

Regarding `O=C(CC1C(=O)OCN1C(=O)OCc1ccccc1)OCC(=O)c1ccccc1` (configuration not stated), the displacement was -0.3%.

Turning to `CN=CC1=C(O)c2ccccc2C1=O`, the displacement was -13.3%.

On to `Clc1ccc(-c2nc3ccccc3n2OCc2ccccc2)cc1`, for which the displacement is -9%.

`CCOC(=O)c1ccc(NC(=O)C(C)N2C(=O)c3ccccc3C2=O)cc1` (configuration not stated): the displacement is 14.6%.

As for `Cc1ccc(Cl)cc1N1CCN(C(=O)c2cn(C)c(=O)c3c2c2ccccc2n3C)CC1`, the displacement was -4.3%.

As for `OC1CCN(c2ncnc3nc[nH]c23)CC1`, the displacement is 2.2%.

For `CN1CCN(CCCNC(=O)C2CCN(c3nnc(-n4cccc4)s3)CC2)CC1`, the displacement was 8.6%.

Turning to `O=C(O)c1cc(-c2ccco2)nc2ccccc12`, the displacement is 18.6%.

On to `COc1cc(-c2nnc(SCc3cc(=O)oc4cc(C)ccc34)o2)cc(OC)c1OC`, for which the displacement is -10.8%.

Take `O=C(OCC(=O)N1CCN(C(=O)c2ccco2)CC1)c1cc(-c2ccc(F)cc2)nc2ccccc12`: the displacement is 8.8%.

Consider `Cc1cc(=S)cc(C)n1CCCn1ccnc1`, for which the displacement was -6.1%.

`COC(=O)CCc1c(C)[nH]c(C(=O)OCc2ccccc2)c1C`: the displacement is -0.4%.

As to `c1coc(-c2nc3ccccc3nc2-c2ccco2)c1`, the displacement was 22%.

Turning to `COc1cc(-c2nnc(SCc3ccccc3Cl)o2)cc(OC)c1OC`, the displacement was -2.8%.

As to `Cn1c2ccccc2c2c(C(=O)NCc3ccco3)cn(C3CCCCC3)c(=O)c21`, the displacement was 11.7%.

On to `CSc1nc(NCc2ccco2)c2c3c(sc2n1)CN(C)CC3`, for which the displacement is 0.3%.

As to `COc1cc(NC(=O)COC(=O)c2nc3nc(C)cc(C)n3n2)cc(OC)c1`, the displacement is 0.7%.

For the molecule `O=C1c2ccccc2C(=O)C12Cc1ccccc1N1CCN(c3ccccc3)CC12` (configuration not stated), the displacement is -0.1%.

As for `O=C(CSc1ncccc1-c1nc2ccccc2[nH]1)N1CCN(c2ccccc2F)CC1`, the displacement was -0.6%.

In the case of `Cc1ccc(/C=N/NC(=O)c2cccs2)cc1[N+](=O)[O-]`, the displacement was -1.9%.

As for `O=C(Oc1ccc(-c2cn3c(n2)SCC3)cc1)c1ccccc1`, the displacement is -5.6%.

`Cc1cc(Cl)cc(Cl)c1OCC(=O)NCc1ccco1`: the displacement is -20.9%.

For `Cc1ccsc1/C=N/n1cnc2sc(C)c(C)c2c1=O`, the displacement is -9.7%.

Regarding `COc1cc(CCC(=O)OCC(=O)Nc2ncc(Cl)cc2Cl)cc(OC)c1OC`, the displacement is 32.6%.

In the case of `c1ccc(-c2nn3c(Cn4nnc5ccccc54)nnc3s2)cc1`, the displacement is 0%.

Regarding `COC(=O)c1ccc(C2Nc3ccc(/C(C)=N/NC(=O)C(OC)c4ccccc4)cc3C3C=CCC32)cc1` (configuration not stated), the displacement is 5.4%.

Turning to `CC(C)CC(=O)Nc1cccc(-c2nc3ccccc3o2)c1`, the displacement is 5.6%.

Turning to `O=C(O)C1Nc2c(C(=O)N3CCOCC3)cccc2C2C=CCC12` (configuration not stated), the displacement was 28.7%.

For the molecule `CCN1CCc2c(sc3c2c(NCc2ccco2)nc2nnnn23)C1`, the displacement was 114%.

`O=C(O)c1cccc(N2CCCC2)c1`: the displacement is -2.4%.

On to `Cc1ccc2cc(C3C(C#N)=C(N)Oc4c3ccc3cccnc43)c(=O)[nH]c2c1` (configuration not stated), for which the displacement was 5.4%.

Regarding `Cc1nc2sc3c(c2c(=O)[nH]1)CCC3`, the displacement is -1.1%.

For `CCSc1nnc(NC(=O)c2ccccn2)s1`, the displacement was 2.1%.

Turning to `O=[N+]([O-])c1cc(/C=N\Nc2nccs2)ccc1O`, the displacement is 107% (active).

On to `O=C(Nc1ccc(N2CCCCC2)cc1)c1ccccc1`, for which the displacement is -3.3%.

Take `CC(C)n1c(SCCCc2ccccc2)nc2c1c(=O)[nH]c(=O)n2C`: the displacement was -3.8%.

Regarding `O=C(CNC(=O)c1ccco1)OCc1cccc(Cl)c1`, the displacement is -8.6%.

`O=C(NCc1ccncc1)C1CCCCC1`: the displacement was -9%.

On to `Cc1cccc(Nc2nc(N)nc(CN3CCN(Cc4ccc5c(c4)OCO5)CC3)n2)c1`, for which the displacement is -2.8%.

`CCCCC(=O)Nc1cccc(NC(=O)CC)c1`: the displacement is -6.1%.

Turning to `COc1ccc(CNCC(O)(c2ccccc2)c2ccc(Cl)cc2)cc1` (configuration not stated), the displacement was -0.9%.

For the molecule `CC(C)OC(=O)C(NC(=O)c1ccccc1)=C1CCCCC1`, the displacement was -12.9%.

For the molecule `Clc1ccc(Cn2ncc3c(NCCN4CCOCC4)ncnc32)cc1`, the displacement is -10.2%.

On to `CN(C)S(=O)(=O)N(CC(=O)Nc1ccc(F)c(F)c1)c1ccccc1`, for which the displacement was 18%.

Regarding `COc1cccc(NC(=O)c2cnsn2)c1`, the displacement is 6.3%.

For `O=C1CC(SC(=NCc2ccc3c(c2)OCO3)Nc2ccccc2)C(=O)N1c1ccccc1` (configuration not stated), the displacement was 0.5%.

As for `COc1ccc(N2Cc3cccc(C(=O)N4CCN(C(=O)c5ccco5)CC4)c3C2=O)cc1`, the displacement was 36.1%.

Consider `O=C(Nc1ccc2nn(-c3ccccc3)nc2c1)c1ccc2c(c1)OCO2`, for which the displacement was -30.3%.

Regarding `CCOC(=O)c1nc2sc3c(c2c(=O)[nH]1)CCCC3`, the displacement is -2.6%.

Regarding `O=C(COC(=O)c1ccccc1)NCc1ccco1`, the displacement is 40.9%.

Regarding `CCOC(=O)c1sc(/N=C/N(C)C)c(C(=O)OCC)c1C`, the displacement was -16.8%.

Turning to `O=C(Nc1ccc2c(c1)OCO2)c1cnn2c(C(F)(F)F)cc(-c3ccco3)nc12`, the displacement was 10.1%.

As to `Cc1cc(C)cc(CC2CC(=O)N(c3ccc(Cl)cn3)C2=O)c1` (configuration not stated), the displacement is -1%.

Regarding `COc1ccc(/C=N/NC(=O)COc2ccccc2-c2ccccc2)cc1`, the displacement was -6.4%.

Take `CCOc1ccc(C(c2c(C)[nH][nH]c2=O)c2c(C)[nH][nH]c2=O)cc1OC`: the displacement was 8.5%.

Consider `CC(C)(C)n1ncc2c(=O)n(CC(=O)NC3CCCCC3)cnc21`, for which the displacement was -2.2%.

As for `O=C(N/N=C/C1C(c2ccccc2)C1(Cl)Cl)c1cccc(Br)c1` (configuration not stated), the displacement is -0.4%.

For the molecule `COc1cc(C2N(c3ccccn3)C(=O)C3CCCN32)cc(OC)c1OC` (configuration not stated), the displacement was 6.8%.

Regarding `CC(C)CN(C(=O)COC(=O)c1ccc2c(c1)NC(=O)CS2)C1CCS(=O)(=O)C1` (configuration not stated), the displacement was 8.5%.

On to `O=C(Cc1ccc(Cl)cc1)Nc1ccc(N2CCCC2)cc1`, for which the displacement was -84%.

(Values after PubChem BioAssay AID748 (Sanford-Burnham Center for Chemical Genomics, 2007).)
